Compound activity (PubChem)
12-LOX inh: inhibitors of human 12S-lipoxygenase ALOX12 | P18054 | purified 12hLO, xylenol orange hydroperoxide absorbance | Potency, µM (highest dose often 108 µM), inactives show at the top dose activity change, negative = inhibition, usual class: inhibitors | actives 1.1% (n = 580,000)
Target sequence (P18054 whole entry, looked up): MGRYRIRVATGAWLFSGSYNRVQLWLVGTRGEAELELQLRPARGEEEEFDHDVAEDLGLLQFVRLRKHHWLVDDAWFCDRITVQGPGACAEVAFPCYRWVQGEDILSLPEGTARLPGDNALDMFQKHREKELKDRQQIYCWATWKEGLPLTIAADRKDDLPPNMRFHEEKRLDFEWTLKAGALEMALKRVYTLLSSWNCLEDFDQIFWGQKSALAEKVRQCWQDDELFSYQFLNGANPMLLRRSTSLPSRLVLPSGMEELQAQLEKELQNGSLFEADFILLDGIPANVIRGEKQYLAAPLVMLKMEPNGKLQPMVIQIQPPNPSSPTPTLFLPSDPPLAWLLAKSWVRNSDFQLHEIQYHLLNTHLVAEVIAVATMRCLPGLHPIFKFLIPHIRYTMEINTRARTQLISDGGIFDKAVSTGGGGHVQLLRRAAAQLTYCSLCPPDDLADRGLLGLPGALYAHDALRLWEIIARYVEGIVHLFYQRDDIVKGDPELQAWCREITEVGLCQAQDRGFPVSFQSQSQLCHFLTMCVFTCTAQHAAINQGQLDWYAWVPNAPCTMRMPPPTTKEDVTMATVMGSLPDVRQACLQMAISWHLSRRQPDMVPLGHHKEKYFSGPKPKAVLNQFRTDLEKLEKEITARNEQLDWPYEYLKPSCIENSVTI
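Purified human 12hLO at 150 nM in 25 mM Hepes, 0.01% Triton X-100, pH 7.0, preincubated 15 min at room temperature with compound. Reaction started with 40 uM arachidonic acid, 30 min at room temperature. Hydroperoxide measured by Fe-xylenol orange, 573/405 nm absorbance ratio.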
RORgamma inh: ROR gamma (mouse) transcription inhibition; actives 5.4% (n = 310,000); Drosophila S2 Gal4-RORgamma UAS-luciferase reporter, 20 h; P51450; Potency, µM (highest dose often 53.6 µM), for the others: at the highest dose activity change, negative = inhibition, usual class: inhibitors; note: nearly all actives have a fitted effect of over 60% in size
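Using a luciferase readout, inhibitors were identified by reduced reporter activity in Drosophila cells coexpressing a copper-inducible Gal4–ROR gamma fusion and UAS-driven Photinus luciferase, incubated 20 hr after 700 uM copper sulfate.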
ELG1 repair inh: ELG1-dependent DNA repair inhibition; HEK293T ELG1-luciferase reporter, luminescence, 16 h; DNA damage induced by 5-fluorouridine; actives 2.3% (n = 330,000); Potency, µM (top dose mostly 46.1 µM), inactives show at the highest dose activity change, negative = inhibition, most hits filed as inhibitors; note: nearly all actives have a fitted effect of over 55% in size
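Step one: seed 2,000 cells per well. Step two: pin-transfer compound or DMSO alongside 5-fluorouridine. Step three: incubate 16 hr, 37 °C, 5% CO2. Step four: add ONE-Glo, wait 30 min, read luminescence.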
DT40 TDP1 CPT: DT40-hTDP1 cell growth loss with CPT | Potency, µM (series often up to 46.2 µM), for inactives: at the highest dose activity change, negative = growth inhibition, usual class: inhibitors | actives 12% (n = 420,000) | chicken DT40 Tdp1-/-;hTDP1 cells + 20 nM CPT, ATP luminescence, 48 h; note: nearly all actives have a fitted effect of over 55% in size
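Chicken DT40 Tdp1-/- cells complemented with human TDP1, 400 cells/well, exposed to compounds plus 20 nM camptothecin for at least 48 h at 37 C; viability read as ATP content by CellTiter-Glo luminescence.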
DT40 TDP1 no CPT: qHTS for Inhibitors of human tyrosyl-DNA phosphodiesterase 1 (TDP1): qHTS in cells in absence of CPT; actives 15% (n = 420,000); Potency, µM (series often up to 46.2 µM), for the others: at the top dose activity change, negative = growth inhibition, usual class: inhibitors; DT40 Tdp1-/- hTDP1 cells, no CPT, ATP luminescence, 48 h; note: nearly all actives have a fitted effect of over 55% in size
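Seeded 400 DT40-hTDP1 cells/well (vehicle DMSO, no 20 nM CPT); pinned compounds; ≥48 hr at 37 °C; CellTiter-Glo luminescence as viability measure.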
VP16 counter: Gal4-VP16 reporter inhibition counter-screen; AID 2546; actives 3.5% (n = 310,000); Drosophila S2 Gal4-VP16 UAS-luciferase, luminescence, 20 h; Potency, µM (highest dose often 53.6 µM), without a hit: at the top dose activity, negative = inhibition, actives largely listed as inhibitors;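 note: Gal4-VP16 expression switched on by copper sulfate through the metallothionein promoter; nearly all actives have a fitted effect of over 50% in size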
* = called active by the depositor; [ ] = dose if it differs, or a comment. Sampled rows, rich in hits. Any-hit rate of the full collection: about 15%. Calls come from the whole dose curve; as a rule, active = well fitted curve in the direction sought with a large enough effect; inconclusive = small, poorly fitted or top-dose-only effect, or another doubt; inactive = no such curve, though single readings can be large; an effect the other way counts as inactive or inconclusive. % is set by controls: 0 for no effect and ±100 for the full control effect; potency is the fitted concentration of half-maximal effect.

Screening CC1CCCN(C(=O)C2CCN(c3nc(-c4ccccc4)nc4c3CCC4)CC2)C1 (centres undefined) returned 12-LOX inh inactive, RORgamma inh 7%, ELG1 repair inh -24%, DT40 TDP1 CPT inconclusive, DT40 TDP1 no CPT 23µM* and VP16 counter -11%.
For COc1ccc(/C(C)=N/NC(=O)c2cc(-c3cccnc3)nc3ccccc23)cc1 the results were 12-LOX inh 1%, RORgamma inh -11%, ELG1 repair inh 10%, DT40 TDP1 CPT -23%, DT40 TDP1 no CPT -22% and VP16 counter -17%.
Fc1ccccc1/C=N/Nc1nc(N2CCCCC2)nc(N2CCCCC2)n1 was read as 12-LOX inh 0%, RORgamma inh -35%, ELG1 repair inh 5%, DT40 TDP1 CPT -15%, DT40 TDP1 no CPT inconclusive and VP16 counter 4%.
Screening COc1ccccc1NC(=O)C(C)OC(=O)/C=C/c1ccc2ccccc2n1 (centres undefined) returned 12-LOX inh -14%, ELG1 repair inh inconclusive, DT40 TDP1 CPT 29µM* and DT40 TDP1 no CPT inconclusive.
CCOc1ccccc1C(=O)NN1C(=O)CCC1=O was read as 12-LOX inh -5%, RORgamma inh 6.3µM*, ELG1 repair inh 4%, DT40 TDP1 CPT inconclusive, DT40 TDP1 no CPT 18µM* and VP16 counter inconclusive.
`O=C(O)Cn1c(=O)c2c(c3ccccc31)CCC2` gave 12-LOX inh 2%, RORgamma inh 0%, ELG1 repair inh 0%, DT40 TDP1 CPT -1%, DT40 TDP1 no CPT -10% and VP16 counter -5%.
Screening O=C(/C=N/NC(=O)c1ccccc1Br)c1ccccc1 returned 12-LOX inh 4%, RORgamma inh inconclusive, ELG1 repair inh inconclusive, DT40 TDP1 CPT inconclusive, DT40 TDP1 no CPT inconclusive and VP16 counter 14%.
CCC1(C)Cc2c(sc3nnn(Cc4ccccc4Cl)c(=O)c23)CO1 (centres undefined) was read as 12-LOX inh 0%, RORgamma inh inconclusive, ELG1 repair inh inconclusive, DT40 TDP1 CPT inconclusive, DT40 TDP1 no CPT 16µM* and VP16 counter -4%.
Cc1ccc(NC2(c3nnnn3-c3ccccc3C)CCCCC2)c(C)c1 was read as 12-LOX inh -10%.
COc1ccc(S(=O)(=O)CCC(=O)N2CCN(c3ccc(F)cc3)CC2)cc1 was read as 12-LOX inh -3%, RORgamma inh 20%, ELG1 repair inh 0%, DT40 TDP1 CPT 21µM*, DT40 TDP1 no CPT 26µM* and VP16 counter -1%.
For CCSc1nc2sc3c(c2c(=O)n1-c1ccccc1)CCN(C(C)C)C3 the results were 12-LOX inh inconclusive, RORgamma inh -7%, ELG1 repair inh -28%, DT40 TDP1 CPT 10µM*, DT40 TDP1 no CPT 21µM* and VP16 counter 1%.
Screening C[C@]1(O)CCN(C(=O)Cc2nc(-c3ccncc3)n[nH]2)C[C@@H]1O returned 12-LOX inh 3%.
For COc1ccc(-c2nnc(SCC(=O)Nc3ncc(C(F)(F)F)cc3Cl)n2CC(C)C)cc1 the results were 12-LOX inh -20%, RORgamma inh -42%, ELG1 repair inh 9%, DT40 TDP1 CPT -26%, DT40 TDP1 no CPT -26% and VP16 counter -16%.
CCOc1ccc(C(C)C)cc1S(=O)(=O)Nc1cccc(-c2ccc(N3CCOCC3)nn2)c1 was read as 12-LOX inh -5%, DT40 TDP1 CPT inconclusive and DT40 TDP1 no CPT 15µM*.
Screening COc1cc(CN2CCCCC23Cc2ccccc2CNC3=O)cc(OC)c1 (centres undefined) returned 12-LOX inh -2%[6.33 µM].
For O=C(c1cccc([N+](=O)[O-])c1)N1CCN(Cc2ccc3c(c2)OCO3)CC1 the results were 12-LOX inh -5%, RORgamma inh -1%, ELG1 repair inh inconclusive, DT40 TDP1 CPT 3%, DT40 TDP1 no CPT -1% and VP16 counter 0%.
For CCCCCNC(=O)C(C#N)c1nc2ccccc2nc1N1CCCC1 (centres undefined) the results were 12-LOX inh -24%, RORgamma inh 3%, ELG1 repair inh 14%, DT40 TDP1 CPT -4%, DT40 TDP1 no CPT inconclusive and VP16 counter 2%.
Cc1n[nH]c(C)c1CS(=O)(=O)c1ccccc1 was read as 12-LOX inh 2%, RORgamma inh 2%, ELG1 repair inh -1%, DT40 TDP1 CPT 7%, DT40 TDP1 no CPT -12% and VP16 counter -2%.
Oc1ccccc1C=NNC(=S)Nc1ccc(F)cc1 was read as 12-LOX inh inconclusive, DT40 TDP1 CPT 0.92µM* and DT40 TDP1 no CPT 1.5µM*.
Screening COc1c(S(=O)(=O)N2CCCCC2)ccc2c(S(=O)(=O)N3CCCCC3)cccc12 returned 12-LOX inh -22%, DT40 TDP1 CPT 16µM* and DT40 TDP1 no CPT 23µM*.
For Cc1ccccc1NC(=S)N(CCN1CCCCCC1)Cc1cccs1 the results were 12-LOX inh 10%, RORgamma inh 10µM*, ELG1 repair inh -11%, DT40 TDP1 CPT inconclusive, DT40 TDP1 no CPT inconclusive and VP16 counter inconclusive.
`O=C(NC(c1ccccc1)c1cnccn1)C1CCN(CCCOc2ccccc2)CC1` (centres undefined) gave 12-LOX inh -5%, DT40 TDP1 CPT -1% and DT40 TDP1 no CPT -26%.
`Cc1cc(C)nc(N/N=C/c2ccccc2OCc2cccc(Br)c2)n1` gave 12-LOX inh 12%, RORgamma inh 50µM*, ELG1 repair inh 21µM*, DT40 TDP1 CPT inconclusive, DT40 TDP1 no CPT 18µM* and VP16 counter 35µM*.
O=C1CO[C@H]2CCN(Cc3ccccc3O)CC[C@@H]2N1Cc1ccccc1 was read as 12-LOX inh 18%[176 µM].
`Cc1ncc(-c2ccnc(Nc3ccc(S(C)(=O)=O)cc3)n2)n1C(C)C` gave 12-LOX inh -16%[57.4 µM].
Screening O=C1CO[C@H]2CN(c3ncccn3)C[C@H]2N1CC1CCCCC1 returned 12-LOX inh 28µM*.
`O=C(COc1ccccc1C(=O)N/N=C\c1ccc(O)c(O)c1)N/N=C/c1ccc(O)c(O)c1` gave RORgamma inh -17%, ELG1 repair inh 0%, DT40 TDP1 CPT 16µM*, DT40 TDP1 no CPT inconclusive and VP16 counter -2%.
